Among all 360,000 compounds or so, about 7,300 (2%) were called active. This excerpt belongs to a sample that is enriched for actives. A number with no mark means an inactive call. Rule as the data show it: active = inhibition above about 50%; inactive = the rest.

This assay is described as follows: inhibitors of TWEAK-Fn14 signaling, primary screen, luciferase reporter cells, uHTS (AID 1159606). The settings on record: TWEAK-stimulated Fn14 reporter cells, luciferase luminescence, 8 h; at 10 µM; hits give high values.
A word on the inhibition: it is the change of the read-out against control, counted positive when it falls. On to `O=C(OCC(=O)N1CCN(C(=O)c2ccco2)CC1)c1cccc(O)c1`, for which the inhibition was -18.9%.
`O=C(Nc1cccc(S(=O)(=O)N2CCCCC2)c1)c1cncc(Br)c1`: the inhibition was 20.6%.
For the molecule `CCc1ccccc1NC(=O)/C(=C/c1ccccc1)c1ccccc1`, the inhibition was -19.8%.
As to `CCC1CCCCN1C(=O)CSc1nc2c(c(=O)n1C)SC(C)C2` (stereo not given), the inhibition is 4.38%.
For `CCOC(=O)Cc1csc(NC(=O)CN(C)S(=O)(=O)c2ccc3c(c2)CCC(=O)N3)n1`, the inhibition was 1.66%.
Regarding `Cc1cc(C)cc(NC(=O)N2CCC(NC(=O)c3ccc(F)cc3)CC2)c1`, the inhibition is -39.6%.
As for `O=C(NCCc1ccccn1)c1cc(C(=O)C2CCCCC2)c[nH]1`, the inhibition was 4.9%.
As for `CC(=O)C12CC(C)=C(C)CC1CC1C3CCC4=CC(=O)CCC4(C)C3CCC12C` (stereo not given), the inhibition was -12.9%.
`O=C(Nc1ccc(OC(F)(F)F)cc1)c1ccc2c(c1)no[n+]2[O-]`: the inhibition is 60.4% (active).
Take `CC1(C)C2CC[C@]3(C)C(CC=C4[C@@H]5C[C@@](C)(CO)CC[C@]5(C(=O)O)CC[C@]43C)[C@@]2(C)CC[C@@H]1O` (stereo not given in full): the inhibition was -12.1%.
For `CC(=O)c1ccc(N2CCN(CC(O)c3ccccc3)CC2)cc1` (stereo not given), the inhibition was 15.1%.
In the case of `COc1ccc(C(C)(NC(C)=O)c2nc(-c3ccc(S(C)(=O)=O)cc3)cs2)cc1` (stereo not given) it was -12.5%; in that of `c1ccc(CN2CCC(N=C3NN=C(c4ccc5c(c4)OCCO5)CS3)CC2)cc1`, 57.6% (active).
With `CCOC(=O)c1cc(-c2sc(NC(=O)c3ccccc3)nc2C)n(Cc2ccccc2)n1`, the inhibition is 54.7% (active).
With `O=C(NCc1cccnc1)c1ccc2nc([C@@H]3O[C@H](CO)[C@H](O)[C@H](O)[C@H]3O)[nH]c2c1`, the inhibition is 13.3%.
`CCc1ccc(-n2c(SCc3cc(=O)n4cc(Br)ccc4n3)nc3[nH]ncc3c2=O)cc1`: the inhibition is 2.35%.
On to `C[C@@H]1C[C@@H]2O[C@H]2/C=C\C=C\C(=O)Cc2c(Cl)c(O)cc(O)c2C(=O)O1`, for which the inhibition is 90.7% (active).
Consider `O=C(Cc1ccc(S(=O)(=O)N2CCOCC2)s1)Nc1ccc(Br)c(C(F)(F)F)c1`, for which the inhibition was 17.8%.
With `COc1ccc(C2CC(=O)C=C(NCC3CCCO3)C2)cc1` (stereo not given) the figure was -25.7%; with `CCn1c(/C=C/c2ccc([N+](=O)[O-])o2)nc2ccccc2c1=O`, 63.4% (active).
Consider `COc1cccc(-c2cc(NC(C)=O)c3ncc(-c4cccc(C(C)=O)c4)n3c2)c1`, for which the inhibition is 12.6%.
With `CC(=O)Oc1ccc(Cn2c(C)c(C(=O)NCc3ccc(C#N)cc3)sc2=O)cc1`, the inhibition was -2.94%.
On to `Cc1ccc(-c2nnn(CC(=O)N(Cc3ccco3)C(C(=O)NC(C)(C)C)c3ccncc3)n2)o1` (stereo not given), for which the inhibition is -9.3%.
With `COc1ccccc1C(=O)c1ccccc1C(=O)c1ccccc1`, the inhibition was 9.79%.
Regarding `CC1(C)OC(=O)C2=C(C[C@@H](C3CC3)O[C@H]2CCc2cccc(Cl)c2)O1`, the inhibition was -0.44%.
Regarding `CCn1c(SCC(=O)Nc2cc(C)c(Cl)cc2OC)nnc1-c1ccco1`, the inhibition was -18.4%.
`CC1=NN(c2cccc(Cl)c2)C(=O)C12CC(C)=C(C)CS2` (stereo not given): the inhibition was -6.06%.
Turning to `Cc1ccc2nc(SC(C)C(=O)NCc3ccco3)[nH]c2c1` (stereo not given), the inhibition is 46%.
In the case of `CC1CCCCC1NC(=O)COc1ccc(C#N)cc1` (stereo not given), the inhibition was 2.53%.
Consider `COC(=O)c1ccc2nc(-c3ccc(F)cc3)c(Cc3ccc(C)cc3)n2c1`, for which the inhibition was -0.5%.
As for `Cc1c(NC(=O)c2cc(-c3ccc(Br)cc3)on2)c(=O)n(-c2ccccc2)n1C`, the inhibition was 10.9%.
In the case of `O=S(=O)(NCc1ccccn1)c1ccc(Br)s1` it was -7.41%; in that of `CCc1nc2ccc(C(=O)Nc3cccc(OC)c3)cn2c1N(CCC(C)C)CCN(C)C`, 15.5%; in that of `Cc1cc(C)c(C)c(S(=O)(=O)N[C@@H](C)C(=O)OC(C)C(=O)NC(N)=O)c1C` (stereo not given in full), 53.7% (active).
With `O=c1ccc2c(-c3ccccc3S(=O)(=O)O)c3ccc(O)c(O)c3oc-2c1O`, the inhibition was 78% (active).
For `O=C(CC[C@H]1O[C@@H](n2ccc(=O)[nH]c2=O)[C@H](O)[C@@H]1O)N[C@H](Cc1ccccc1)C(=O)NCc1ccco1`, the inhibition is 10.1%.
`COc1ccc(S(=O)(=O)N2CCCCC2)cc1C(=O)NC1CCS(=O)(=O)C1` (stereo not given): the inhibition was 4.36%.
Turning to `CCN(CC)C(=O)c1nc[nH]c1C(=O)N(C)Cc1ccccc1`, the inhibition is 6.48%.
In the case of `COc1cccc2c1C(=O)c1c(O)c3c(c(O)c1C2=O)CC(O)(C(C)=NNC(=O)c1ccc(Cl)c(Cl)c1)CC3OC1CC(N)C(O)C(C)O1` (stereo not given) it was 100% (active).
Take `O=c1cc(N2CCCCC2)c(-c2ccccc2)nn1Cc1cccc(F)c1`: the inhibition is -1.41%.
For the molecule `Cc1onc(-c2ccccc2Cl)c1C(=O)OCc1nnc(-c2ccccc2)o1`, the inhibition is -0.22%.
With `COC(=O)[C@@]1(Sc2ccc(C)cc2)CC(=O)N(c2cccc(SC)c2)[C@@H]1c1ccccc1` the figure was 69.9% (active); with `CSc1ncccc1C(=O)Nc1ccc2c(c1)OCO2`, 1.24%; with `COc1ccc(N(C(=O)c2snc(C(N)=O)c2N)C(C(=O)NC2CCCC2)c2ccc(C)o2)c(OC)c1` (stereo not given), 22.4%.
As to `Clc1ccc(-c2cc(-c3ccccn3)on2)c(Cl)c1`, the inhibition is 83.2% (active).
In the case of `Cc1ccc(C)c(Cn2nnc3c(=O)[nH]c(C(=O)Nc4ccc(F)cc4)nc32)c1`, the inhibition was -5.18%.
As for `Cc1ccc(NC(=O)c2ccco2)cc1`, the inhibition was -27.8%.
Turning to `CC(C)(C)n1ncc2c(=O)n(Cc3ccc(Cl)cc3)cnc21`, the inhibition was 68.2% (active).
Turning to `COc1cc(N2C(=O)CSC2=S)cc(OC)c1OC`, the inhibition is 58.5% (active).
On to `OC[C@@H]1CN(Cc2ccc(-c3ccccc3)cc2)C[C@H](n2cnc3c(NC4CCCC4)ncnc32)O1`, for which the inhibition was 69.7% (active).
Turning to `CC(C)(C)c1ccc(Cn2nnc3c(=O)[nH]c(C4CCCN(C(=O)c5ccco5)C4)nc32)cc1` (stereo not given), the inhibition is 25.6%.
For the molecule `S=C(Nc1ccccc1)Nc1ccc2ccccc2c1`, the inhibition is 0.33%.
In the case of `CC1(C)O[C@@H]2CC3C4C[C@H](F)C5=CC(=O)C=CC5(C)C4C(O)CC3(C)[C@]2(C(=O)CO)O1` (stereo not given in full) it was -4.61%.
With `COCCCNc1nc2ccccc2nc1NS(=O)(=O)c1ccc(F)cc1`, the inhibition is 19.1%.
On to `Cc1ccc(CN2CCCOCCS2(=O)=O)cc1`, for which the inhibition is -9.75%.
Take `Cc1ccccc1NC(=S)NC(=O)Cc1ccc(Cl)cc1`: the inhibition is 9.93%.
In the case of `COc1ccc(CC(=O)NC2CCSc3ccccc32)cc1OC` (stereo not given) it was 2.41%; in that of `O=S1(=O)CSCS(=O)(=O)C1`, -11.8%; in that of `COc1ccc(C)cc1S(=O)(=O)N(CC(=O)Nc1cccc([N+](=O)[O-])c1)c1ccc(C)cc1`, 61.9% (active).
Turning to `CNC(=O)c1ccsc1NC(=O)c1ccc(S(=O)(=O)N2CCc3ccccc32)cc1`, the inhibition was 54.5% (active).
As for `CC1(C(=O)NS(=O)(=O)c2ccc(C#N)cc2)CCN1C(=O)c1ccc(C2CCCCC2)cc1` (stereo not given), the inhibition is 24.4%.
Consider `O=c1[nH]c(/C=C/c2cccc(Br)c2)nc2ccccc12`, for which the inhibition is -14.4%.
With `COc1ccc(N2C(=O)C(O)C2c2ccc(C)cc2)cc1` (stereo not given), the inhibition is 6.39%.
Turning to `Cc1ccc(F)c(S(=O)(=O)NC(=O)C2(C)CCN2C(=O)c2ccco2)c1` (stereo not given), the inhibition was 4.06%.
For the molecule `CCOc1c2ccc(C(=O)NCc3ccc4c(c3)OCO4)cc2nn1C`, the inhibition was -1.73%.
`CC(C)C[C@H](CO)Nc1nc(N(C)c2cccc(Cl)c2)c2ncn(C(C)C)c2n1`: the inhibition is -0.23%.
On to `Cc1cccc(NC(=O)CCN2CC(C)CC(C)C2)c1` (stereo not given), for which the inhibition was -9.11%.
In the case of `S=c1[nH]nc(-c2cccnc2)n1/N=C/C(Cl)=C\c1ccccc1` it was 55.4% (active); in that of `O=C(CCS(=O)(=O)c1ccccc1)Nc1nc2c(s1)CCCC2`, 22%.
In the case of `COCCNc1nc(NCc2ccc(NC(C)=O)cc2)c2sccc2n1` it was -3.75%; in that of `COc1ccc(C(=O)n2nc(-c3ccc(Cl)cc3)nc2N)cc1OC`, 64.1% (active); in that of `C[C@H](CO)N1C[C@H](C)[C@H](CN(C)C(=O)c2ccncc2)OCc2ccccc2-c2c(n(C)c3ccccc23)C1=O`, 2.05%.
As for `CCc1ccc(Oc2coc3cc(OC(=O)c4cc5ccccc5oc4=O)ccc3c2=O)cc1`, the inhibition is -16.7%.
On to `COc1ccc(-c2c(C)nn3c(N4CCC(C(=O)N5CCCCC5)CC4)cc(C)nc23)cc1OC`, for which the inhibition is -3.08%.
As for `O=C(Nc1ccccn1)C1CCN(S(=O)(=O)c2ccccc2)CC1`, the inhibition was -18.5%.
Turning to `CS(=O)(=O)N(CC(=O)N1CCN(Cc2ccccc2)CC1)c1ccc2c(c1)OCCO2`, the inhibition was 14.7%.
With `Cc1ccc(-c2cc(N)on2)cc1`, the inhibition was -5.28%.
Turning to `O=C(/C=C/[C@H]1O[C@@H](n2cnc3c(NC(=O)c4ccccc4)ncnc32)[C@H](O)[C@@H]1O)NCc1ccccc1`, the inhibition is -7.74%.
As for `CC(NC(=O)Nc1ccccc1)C(c1cccs1)N1CCN(c2ccccc2)CC1` (stereo not given), the inhibition is 1.76%.
Regarding `CCOCCCN(C)C1CCN(C(=O)c2oc3ccccc3c2NC(=O)Cc2cccc([N+](=O)[O-])c2)CC1`, the inhibition is -1.52%.
On to `CC1(C(=O)NS(=O)(=O)c2ccc(C#N)cc2)CCN1C(=O)CC1CCCC1` (stereo not given), for which the inhibition is 1.67%.
Consider `COCCN(C(=O)CC1CCCCC1)c1c(N)n(CC(C)C)c(=O)[nH]c1=O`, for which the inhibition is 19.1%.
In the case of `CSc1ccccc1C(=O)Nc1cccc(C(C)=O)c1`, the inhibition is 0.31%.
As to `O=C(CCNC(=O)Cn1ccc2ccccc2c1=O)NCCC1=CCCCC1`, the inhibition is -2.43%.
With `C=CCn1nc(C(=O)OCC)cc1-c1sc(NC(=O)c2ccccc2)nc1C` the figure was 32.2%; with `COc1ccc(N(C)C(=O)CCS(=O)(=O)c2cccc3nsnc23)cc1`, 36.5%; with `O=C(NCc1ccccc1Cl)c1csc([C@@H]2O[C@H](CO)[C@@H](O)[C@H]2O)n1`, -0.12%.
As to `O=C(NCCC1=CCCCC1)c1ccc(Cl)c([N+](=O)[O-])c1`, the inhibition is -14.2%.
Regarding `COc1ccc(NC(=O)CN(C)C(=O)Cc2coc3cc(C)c(C)cc23)cc1`, the inhibition was -4.06%.
On to `CC(=O)N1CCCc2cc(S(=O)(=O)CCC(=O)N3CCN(c4ccccc4)CC3)ccc21`, for which the inhibition is -26.2%.

The values above are taken from PubChem BioAssay AID1159606 (Sanford-Burnham Center for Chemical Genomics, 2016).
